Data: PubChem BioAssay
For part of these data: Results with a measured potency or affinity are listed apart. The source made the active and inactive calls. Unless noted, the rule behind the calls is not given here.

Legend:
[1] = antimalarial activity against Dd2 strain (AID 2302;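 active = growth inhibition above 50% at the single 2 µM test dose, taken to imply half-maximal potency below 2 µM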;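 note: 0% = DMSO untreated growth and 100% = chloroquine plus artemisinin killed control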); conditions: P. falciparum Dd2 in RBCs, LDH growth readout, 72 h; at 2 µM; stronger effect = higher value
[2] = HepG2 cytotoxicity, primary screen, cytotoxicity control for P. falciparum antimalarial project, cell-based, ATP luminescence (AID 2303;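 active = inhibition above 50%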;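 note: 0% = DMSO wells and 100% = digitonin-killed cells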); conditions: HepG2 viability, 24-48 h, at 10 µM, stronger effect = higher value
[3] = molecular target: L-lactate dehydrogenase (Plasmodium falciparum (isolate CDC / Honduras)) (UniProt Q27743); test: PfLDH activity inhibition – cell lysate, 3D7 strain, counter-screen for P. falciparum growth inhibition project (AID 2304);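 note: 0% = vehicle and 100% = reference inhibitor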; conditions: P. falciparum 3D7 crude extract, LDH APAD/NBT absorbance; at 2 µM; stronger effect = higher value
L-lactate dehydrogenase (Plasmodium falciparum (isolate CDC / Honduras)), sequence (Q27743 whole entry, looked up): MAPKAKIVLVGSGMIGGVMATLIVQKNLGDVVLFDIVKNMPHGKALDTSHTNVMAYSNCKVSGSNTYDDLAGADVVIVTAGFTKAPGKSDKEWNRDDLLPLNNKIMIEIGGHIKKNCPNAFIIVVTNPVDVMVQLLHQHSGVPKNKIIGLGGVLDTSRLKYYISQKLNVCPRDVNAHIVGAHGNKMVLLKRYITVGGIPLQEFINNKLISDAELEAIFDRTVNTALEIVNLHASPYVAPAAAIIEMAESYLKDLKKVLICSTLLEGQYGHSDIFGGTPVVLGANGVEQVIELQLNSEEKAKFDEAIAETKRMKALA

[4] = inhibition of 3D7 malaria parasite growth – strain 3D7 (AID 2306);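 note: 0% = DMSO wells and 100% = chloroquine plus artemisinin control wells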; conditions: P. falciparum 3D7 erythrocytic growth, LDH absorbance, 72 h; at 2 µM; stronger effect = higher value
[5] = molecular target: Calcium-dependent protein kinase 1 (Plasmodium falciparum (isolate 3D7)) (UniProt P62344); test: PfCDPK1 kinase inhibitors, biochemical, TCAMS library (AID 1159585; cut-off not given, nearly all actives have IC50 up to about 0.98 µM;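 note: inhibitors leave more ATP so luminescence rises with inhibition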); conditions: recombinant PfCDPK1, Kinase-Glo ATP depletion luminescence
Calcium-dependent protein kinase 1 (Plasmodium falciparum (isolate 3D7)), sequence (P62344 whole entry, looked up): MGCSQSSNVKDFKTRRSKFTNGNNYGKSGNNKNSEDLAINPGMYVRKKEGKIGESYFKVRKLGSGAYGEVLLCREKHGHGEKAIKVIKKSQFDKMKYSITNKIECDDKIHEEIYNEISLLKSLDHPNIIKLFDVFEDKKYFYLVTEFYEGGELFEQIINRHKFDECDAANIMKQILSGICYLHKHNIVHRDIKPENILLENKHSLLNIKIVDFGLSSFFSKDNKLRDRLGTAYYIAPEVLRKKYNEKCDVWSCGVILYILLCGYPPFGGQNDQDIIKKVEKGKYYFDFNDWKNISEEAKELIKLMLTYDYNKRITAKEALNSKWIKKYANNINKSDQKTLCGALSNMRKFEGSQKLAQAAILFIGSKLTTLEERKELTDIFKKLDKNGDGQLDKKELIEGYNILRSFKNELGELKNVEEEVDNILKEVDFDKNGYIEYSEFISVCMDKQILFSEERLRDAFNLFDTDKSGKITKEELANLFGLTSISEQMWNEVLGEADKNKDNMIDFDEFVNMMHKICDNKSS

[6] = molecular target: Plasmodium falciparum protein kinase 6 (PK6, PF3D7_1337100) (UniProt Q8IDW1); test: PfPK6 kinase inhibitors, biochemical, TCAMS library (AID 1159586); conditions: recombinant PfPK6, Kinase-Glo ATP depletion luminescence
Plasmodium falciparum protein kinase 6 (PK6, PF3D7_1337100), sequence (Q8IDW1 1-305): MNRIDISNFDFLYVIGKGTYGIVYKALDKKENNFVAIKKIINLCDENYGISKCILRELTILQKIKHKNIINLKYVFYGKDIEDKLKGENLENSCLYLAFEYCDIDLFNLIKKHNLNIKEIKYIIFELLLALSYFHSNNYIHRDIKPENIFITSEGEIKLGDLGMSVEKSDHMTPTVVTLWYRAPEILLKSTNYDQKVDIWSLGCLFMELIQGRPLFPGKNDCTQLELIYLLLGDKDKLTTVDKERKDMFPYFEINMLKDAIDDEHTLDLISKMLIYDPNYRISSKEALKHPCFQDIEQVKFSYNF

[7] = molecular target: Protein kinase 7 (PK7), Plasmodium falciparum 3D7 (PF3D7_0213400) (UniProt Q7YTF7); test: inhibition of Plasmodium PK7 catalytic activity – biochemical, TCAMS antimalarial set, Kinase-Glo luminescence (AID 1159587); conditions: recombinant PfPK7, Kinase-Glo ATP depletion luminescence
Protein kinase 7 (PK7), Plasmodium falciparum 3D7 (PF3D7_0213400), sequence (Q7YTF7 1-343): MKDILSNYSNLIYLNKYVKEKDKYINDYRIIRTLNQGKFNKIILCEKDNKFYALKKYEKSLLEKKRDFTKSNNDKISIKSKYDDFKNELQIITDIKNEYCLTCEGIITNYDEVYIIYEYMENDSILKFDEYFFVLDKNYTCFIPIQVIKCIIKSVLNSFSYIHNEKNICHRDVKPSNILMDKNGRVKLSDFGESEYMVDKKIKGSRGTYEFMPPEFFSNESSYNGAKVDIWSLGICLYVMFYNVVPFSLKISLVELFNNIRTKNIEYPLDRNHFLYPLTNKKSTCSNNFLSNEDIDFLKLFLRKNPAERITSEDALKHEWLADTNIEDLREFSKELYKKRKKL

[8] = molecular target: Calcium-dependent protein kinase 4 (Plasmodium falciparum (isolate 3D7)) (UniProt Q8IBS5); test: PfCDPK4 kinase inhibitors, biochemical, TCAMS library (AID 1159588; cut-off not given, nearly all actives have IC50 up to about 0.91 µM); conditions: recombinant PfCDPK4, Kinase-Glo ATP depletion luminescence
Calcium-dependent protein kinase 4 (Plasmodium falciparum (isolate 3D7)), sequence (Q8IBS5 whole entry, looked up): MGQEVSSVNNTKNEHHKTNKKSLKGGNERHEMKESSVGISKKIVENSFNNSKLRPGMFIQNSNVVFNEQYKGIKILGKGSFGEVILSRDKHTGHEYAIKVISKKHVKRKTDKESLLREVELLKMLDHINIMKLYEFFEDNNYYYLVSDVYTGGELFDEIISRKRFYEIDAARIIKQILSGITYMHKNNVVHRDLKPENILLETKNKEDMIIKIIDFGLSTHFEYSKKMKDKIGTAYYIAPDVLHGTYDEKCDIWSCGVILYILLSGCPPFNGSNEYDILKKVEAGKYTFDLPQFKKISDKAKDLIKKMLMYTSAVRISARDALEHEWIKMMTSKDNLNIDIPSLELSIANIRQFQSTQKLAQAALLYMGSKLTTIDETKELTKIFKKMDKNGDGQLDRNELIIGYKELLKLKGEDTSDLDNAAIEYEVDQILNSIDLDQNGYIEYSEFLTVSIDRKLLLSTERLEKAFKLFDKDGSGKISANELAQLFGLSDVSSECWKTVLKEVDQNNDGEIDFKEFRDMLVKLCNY

CN(CC(=O)Nc1cc(C(F)(F)F)ccc1-n1cncn1)Cc1ccc2ccccc2c1
inactive: inhibition [2] 18% | inhibition [3] 3% | outcome [5] | outcome [6] | outcome [7] | outcome [8]
active: growth inhibition [1] 99% | growth inhibition [4] 98%

O=C(/C=C/c1ccc(Cl)c(Cl)c1)NCCCCCN1CC[C@H](NC(=O)Nc2ccc(Oc3ccccc3)cc2)C1
inactive: growth inhibition [1] 14% | inhibition [2] 47% | inhibition [3] -9% | outcome [5] | outcome [6] | outcome [7] | outcome [8]
active: growth inhibition [4] 100%

COc1ccc(-c2cccc(NC(=O)c3ccc(Cl)cc3)c2)cc1CN1CCCC1
inactive: inhibition [3] -7% | outcome [5] | outcome [6] | outcome [7] | outcome [8]
active: growth inhibition [1] 52% | inhibition [2] 55% | growth inhibition [4] 97%

Cc1cc(N2Cc3ccccc3C2)nc(Nc2cccc(C#N)c2)n1
active: growth inhibition [1] 97% | growth inhibition [4] 100%
inactive: inhibition [2] 6% | inhibition [3] -2% | outcome [5] | outcome [6] | outcome [7] | outcome [8]

CC(C)Sc1ccc(Cl)cc1CON1C(N)=NC(N)=NC1(C)C
active: growth inhibition [1] 90% | inhibition [2] 66% | growth inhibition [4] 93%
inactive: inhibition [3] 6% | outcome [5] | outcome [6] | outcome [7] | outcome [8]

Cc1cc(F)ccc1Nc1nc(N(C)c2ccccc2)c2cccc(O)c2n1
active: growth inhibition [1] 81% | growth inhibition [4] 92%
inactive: inhibition [2] 38% | inhibition [3] 2% | outcome [5] | outcome [6] | outcome [7] | outcome [8]

COc1ccc(S(=O)(=O)N2CCCC(C)C2)cc1N1CCN(C(=O)c2ccc([N+](=O)[O-])o2)CC1 (centres undefined)
active: growth inhibition [4] 94%
inactive: growth inhibition [1] 4% | inhibition [2] -3% | inhibition [3] -2% | outcome [5] | outcome [6] | outcome [7] | outcome [8]

N#Cc1ccc(-c2ccc(C(=O)NCCCCN3CCC(c4ccncc4)CC3)cc2)cc1
inactive: growth inhibition [1] 16% | inhibition [2] 34% | inhibition [3] -3% | outcome [5] | outcome [6] | outcome [7] | outcome [8]
active: growth inhibition [4] 94%

O=C(Nc1ccc(C(F)(F)F)cc1)NC1CCN(c2ccnc3ccccc23)CC1
active: growth inhibition [1] 62% | growth inhibition [4] 103%
inactive: inhibition [2] 46% | inhibition [3] -2% | outcome [5] | outcome [6] | outcome [7] | outcome [8]

Cc1ccc2c(=O)c3cc(C)ccc3[nH]c2c1
active: growth inhibition [1] 94% | growth inhibition [4] 96%
inactive: inhibition [2] 10% | inhibition [3] 5% | outcome [5] | outcome [6] | outcome [7] | outcome [8]

CC(C)[C@H]1CC[C@H](C)C[C@@H]1OC(=O)N[C@@H](Cc1ccc(O)cc1)C(=O)NC1CCN(Cc2ccc(OCCCN(C)C)cc2)C1 (some centres undefined)
inactive: inhibition [2] 27% | inhibition [3] 4% | outcome [5] | outcome [6] | outcome [7] | outcome [8]
active: growth inhibition [1] 64% | growth inhibition [4] 99%

CC(C)(C)c1ccc(CNC(=O)COc2ccc(-c3nnc(-c4cccc([N+](=O)[O-])c4)o3)cc2[N+](=O)[O-])cc1
active: growth inhibition [4] 93%
inactive: growth inhibition [1] 25% | inhibition [2] 10% | inhibition [3] -7% | outcome [5] | outcome [6] | outcome [7] | outcome [8]

CN(CCCCCN1CCC(NC(=O)Nc2ccc(C(F)(F)F)cc2)C1)C(=O)/C=C/c1ccc(Cl)c(Cl)c1 (centres undefined)
active: growth inhibition [4] 101%
inactive: growth inhibition [1] 11% | inhibition [2] 28% | inhibition [3] -3% | outcome [5] | outcome [6] | outcome [7] | outcome [8]

NC(N)=NN=CC(=O)Nc1cccc(C(F)(F)F)c1
inactive: growth inhibition [1] 25% | inhibition [2] 21% | inhibition [3] 1% | outcome [5] | outcome [6] | outcome [7] | outcome [8]
active: growth inhibition [4] 99%

O=C(COc1ccc(C(=O)c2ccccc2)cc1)Nc1nccs1
active: growth inhibition [4] 94%
inactive: growth inhibition [1] 18% | inhibition [2] 0% | inhibition [3] 2% | outcome [5] | outcome [6] | outcome [7] | outcome [8]

O=C(/C=C/c1ccc(Cl)c(Cl)c1)NCCCN1CCC(c2c[nH]c3ccccc23)CC1
active: growth inhibition [4] 90%
inactive: growth inhibition [1] 5% | inhibition [2] 48% | inhibition [3] -4% | outcome [5] | outcome [6] | outcome [7] | outcome [8]

CC(C)N1CCC(N(Cc2ccc(-c3ccc(C(F)(F)F)cc3)cc2)C(=O)Cn2c(SCc3cccc(F)c3F)nc(=O)c3ccccc32)CC1
active: growth inhibition [1] 75% | inhibition [2] 74% | growth inhibition [4] 91%
inactive: inhibition [3] -4% | outcome [5] | outcome [6] | outcome [7] | outcome [8]

COc1ccc2nc3cc(Cl)ccc3c(Nc3ccc(Sc4ccc(Nc5c6ccc(Cl)cc6nc6ccc(OC)cc56)cc4)cc3)c2c1
active: growth inhibition [1] 94% | growth inhibition [4] 92%
inactive: inhibition [2] 1% | inhibition [3] -4% | outcome [5] | outcome [6] | outcome [7] | outcome [8]
